Assay outcomes as filed in PubChem BioAssay.
Only some compounds are listed: those with a hit (about 7.2% of all), similar ones and a draw of the others.
AHR act – AHR activators, primary screen, cell-based, luminescence, luciferase reporter, human; Aryl hydrocarbon receptor (Homo sapiens), P35869; AHR-responsive luciferase reporter cells; activation, % at 5 µM; 320,000 tested, 2.5% active; AID 2796, 2010; in the data active = activation above about 47%;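 note: 0% = vehicle wells and 100% = reference agonist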
Bfl-1 A1 inh – caspase 3/7 activation in MEF A1-2A-BIM cells, primary screen, A1 inhibitor project, cell-based, luminescence, HTS | 330,000 tested, 0.066% active | Caspase-Glo 3/7 luminescence, 3 h; percent of clofoctol response, vehicle zero | caspase activation, % (test concentration not listed);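 active = over half of replicate activation scores above 10%, or exactly half above 10 with the replicate mean above 10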
ALR inh – inhibitors of human ALR sulfhydryl oxidase, primary screen, biochemical, H2O2 detection, HRP-luminol luminescence, single point; inhibition, % (concentration not given with the values); 290,000 tested, 3.8% active; purified ALR, DTT oxidation; FAD-linked sulfhydryl oxidase ALR (Homo sapiens), P55789; AID 485317, 2010;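 active = mean replicate inhibition above about 79%, with every replicate also reaching it, limit read from the data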
Target sequence (P55789 whole entry, looked up): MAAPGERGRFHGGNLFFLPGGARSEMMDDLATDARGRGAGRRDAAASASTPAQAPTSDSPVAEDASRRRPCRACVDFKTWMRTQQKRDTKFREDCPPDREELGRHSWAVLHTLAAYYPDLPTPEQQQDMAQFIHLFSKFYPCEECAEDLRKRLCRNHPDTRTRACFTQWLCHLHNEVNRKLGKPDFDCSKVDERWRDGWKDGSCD
VLA-4 inh – inhibition in human VLA-4 binding assay, primary screen, VLA-4 allosteric modulator project, MLPCN library, flow cytometry, VLA-4 expressing cells; inhibition, % (about 7 µM as worked out from the volumes in the protocol); AID 2557, 2010; ligand binding flow cytometry; 330,000 tested, 0.2% active; in the data active = inhibition above about 50%
Efflux pump mplx – inhibitors of Candida efflux pumps in yeast, primary screen, S. cerevisiae, Nile Red, multiplex; inhibition, % at 10 µM; 330,000 tested, 0.44% active; S. cerevisiae Candida pump triplex;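 active = plate passing quality check with inhibition over a set limit, or well fluorescence over plate mean plus 4 SD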;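 note: Nile Red retained in pooled yeast measured as flow cytometry median fluorescence; 0% = buffer negative control and 100% = Enniatin B positive control; higher means more Nile Red kept so more efflux inhibition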
SUMO Mot1 rescue – yeast Mot1-301 growth rescue at high temperature, primary screen, SUMOylation pathway inhibitor project, S. cerevisiae, ATP luminescence, 38.5C | growth rescue, % at 18.8 µM | AID 2716, 2010 | S. cerevisiae Mot1-301 growth rescue; percent above DMSO median, 100 means doubled | 320,000 tested, 1% active;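 active = every valid replicate shows activation above 250% relative to neutral control wells; inactive = the rest, any valid replicate at or below 250%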;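 note: OY570 slx delta 5 strain wells were the positive control but not used for scaling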
* hit, by the source's call; i = inactive; u = inconclusive; x = no result given.

SMILES	AHR act	Bfl-1 A1 inh	ALR inh	VLA-4 inh	Efflux pump mplx	SUMO Mot1 rescue
COc1ccc(CCNc2oc(-c3ccc(C)cc3)nc2C#N)cc1OC	68.7*	0.3	31.5	0.2	0.2	4.6
COCc1ccc(C(=O)N2CCCC(Nc3ccc4c(c3)OCCO4)C2)o1 (stereo not drawn)	10.5	-0.1	98.7*	9.7	-0.1	5.2
Cn1ccnc1/C(=N\NC(=O)c1ccc(O)cc1)c1cccc([N+](=O)[O-])c1	0.1	-0.7	10.5	-8.4	0.0	-2.0
COC1CCCN(C(=O)c2cccc(OC3CCN(S(=O)(=O)N(C)C)CC3)c2)C1 (stereo not drawn)	-1.0	1.6	0.0	-7.0	-0.1	-12.5
COc1ccccc1OCC(=O)N/N=C1/SCC(=O)N1Cc1ccccc1	8.1	0.3	-7.1	-0.2	0.1	354.4*
Cc1ccc(S(=O)(=O)c2nc(Nc3ccccc3C#N)sc2Cl)cc1	13.5	-0.5	-3.9	3.0	0.0	-17.4
Cc1ccc(C2c3[nH]c4ccccc4c3C[C@H]3C(=O)N(c4ccccc4C(=O)N4CCC[C@H]4C(=O)O)C(=O)N23)cc1 (stereo partly drawn)	13.2	-0.9	97.9*	36.7	0.3	604.8*
Fc1cccc2sc(Nc3nc4cc5c(cc4s3)OCCO5)nc12	60.3*	-5.7	-0.3	8.5	-0.2	2.3
CC(C)CCNC(=O)C1CCCN(S(=O)(=O)c2ccc3c(c2)CC(C)N3C(=O)C2CC2)C1 (stereo not drawn)	5.0	0.6	-15.0	20.5	0.0	8.2
O=C(NC(Cc1ccccc1)C(=O)O)c1ccccc1 (stereo not drawn)	2.1	0.9	-4.1	11.6	0.0	-0.8
O=C(Nc1cccc(Cl)c1)Nc1csc([N+](=O)[O-])c1	37.5	-0.8	-5.7	10.8	-0.3	13.9
C=CCc1cccc(/C=N/NC(=O)CCC(=O)Nc2ccc(C)cc2)c1O	13.4	0.8	3.1	13.6	0.1	19.6
O=C(O)c1cc(Cl)nc2ccccc12	0.9	-0.6	-4.5	4.2	0.0	-2.0
Nc1nc2ccc(S(=O)(=O)N3CCCCC3)cc2s1	2.8	-0.5	97.7*	-3.4	0.2	-15.2
Cc1sc2nc(CSCC(=O)Nc3ccc(OC(F)F)cc3)[nH]c(=O)c2c1C	20.0	-0.2	97.2*	-3.0	0.0	0.9
Cc1cc(C)c2c3c(sc2n1)C(=O)N(c1ccccc1)CC(=O)N3	-2.9	0.3	-12.9	-2.1	0.0	-1.0
CCOC(=O)c1c(C)[nH]c(O)c1C=Nc1ccc(C(F)(F)F)cc1	62.5*	0.8	-1.6	-0.7	-0.1	26.6
COc1ccc(-c2cc(C#N)nc(N3CCN(C)CC3)n2)cc1	73.5*	0.9	-5.2	7.8	0.2	-5.9
Cc1ccc(-n2c(SCC(=O)Nc3ccc4c5c(cccc35)CC4)nc(O)c(C)c2=O)cc1	1.7	2.0	98.5*	6.9	-0.6	8.7
C=CCOc1c(Cl)cc(CNc2nccs2)cc1OC	10.8	-0.3	9.4	9.9	-0.1	54.4
O=S(Cc1ccc(Cl)cc1)c1ncc(CO)n1Cc1ccccc1 (stereo not drawn)	3.7	-0.1	-12.7	12.9	0.0	-2.6
Cc1ccc(CNCc2ccc3c(c2)OCO3)cc1	3.7	-0.4	-2.3	-0.3	0.1	-3.2
Cc1cc(C)cc(N(CC(=O)Nc2ccccc2)C2=NC3CS(=O)(=O)CC3S2)c1 (stereo not drawn)	5.4	1.0	98.4*	-11.9	-0.2	-16.8
Oc1ccc(-c2cn3ccccc3n2)cc1O	2.2	-5.5	98.8*	17.9	0.0	-12.3
CCN(CC)c1ccc(C(=O)Nc2cccc(F)c2)cc1	-5.0	-0.4	10.1	8.4	-0.3	101.2
SMILES	AHR act	Bfl-1 A1 inh	ALR inh	VLA-4 inh	Efflux pump mplx	SUMO Mot1 rescue
CN(C)S(=O)(=O)c1ccc(-c2cn3ccccc3n2)cc1	9.3	-2.4	99.3*	-2.4	0.3	1.1
Nc1nc(Nc2ccccc2F)nc(NCc2ccco2)c1[N+](=O)[O-]	11.4	-1.6	x	0.1	0.1	303.6*
Cc1cc(NC(=O)c2ccccc2)nc2c1c(=O)oc1ccccc12	23.7	0.1	-5.9	0.0	0.2	21.8
Oc1ccc(Br)cc1-c1cc(-c2ccccc2F)[nH]n1	55.8*	-0.4	-8.2	4.6	-0.1	-11.4
COCc1cc(C)nc(OCC(=O)N/N=C/c2ccc(O)cc2)c1C#N	6.8	0.4	99.2*	3.4	0.1	11.9
COc1ccccc1NS(=O)(=O)c1cc([N+](=O)[O-])ccc1N/N=C/c1c[nH]c2ccccc12	16.1	-0.5	98.8*	i	0.1	10.7
Cc1oc2c(O)c(O)ccc2c(=O)c1-c1ccc(Cl)cc1	1.5	1.2	98.9*	5.0	-0.1	18.1
Cn1cccc1/C=N/NC(=O)c1cccc(OC(F)(F)C(F)F)c1	1.4	-1.2	-0.3	19.9	-0.1	5.1
CCN(CCNC(=O)C1CCN(S(=O)(=O)CC)CC1)c1ccccc1	-3.0	0.8	98.8*	8.6	0.0	77.7
CCOC(=O)c1ccc(S(=O)(=O)NNC(=O)c2cccc(N(C)C)c2)cc1	0.3	-0.6	82.1*	-2.0	-0.1	-7.7
O=C1/C(=C/C=C/c2ccco2)SC(=S)N1NS(=O)(=O)c1ccccc1	0.4	1.2	u	-0.2	1.5*	108.1
CCOC(=O)/C(=N\Nc1ccc(Br)cc1)N1CC(C)OC(C)C1 (stereo not drawn)	8.9	-0.1	99.6*	-2.2	0.0	428.1*
O=[N+]([O-])c1ccc(N/N=C/c2cn(-c3ccccc3)nc2-c2ccccc2)cc1	15.7	0.7	-9.2	-273.8	0.1	22.4
CC(=O)N1CCN(C(=S)c2ccc(N(C)C)cc2)CC1	0.2	1.0	98.3*	0.7	-0.2	-6.9
CC(=O)OCC(=O)C1CCC2C3CC=C4CC(O)CCC4(C)C3CCC12C (stereo not drawn)	6.8	0.6	-7.3	3.2	-0.1	461.8*
CC[C@@]1(c2ccccc2OC)C(=O)N(C(=O)OC)N1C(=O)OC	1.4	-0.3	x	17.6	-0.2	6.5
CCOC(=O)N1CCC(Nc2cccc(SC)c2)CC1	13.2	0.8	97.5*	3.0	-0.1	-10.0
COc1ccc(C#Cc2c(C=O)n(C)c3ccccc23)cc1	73.4*	0.4	4.8	4.6	0.0	-4.8
O=C(Nc1nccs1)c1ccc(-c2ccc(F)cc2)o1	4.4	-1.3	34.2	1.6	0.1	14.7
COc1ccc(OCC(=O)NNc2c3ccccc3nc3ccccc23)cc1	-17.5	-0.7	99.6*	-25.2	0.1	7.2
